The test system of assay [1] is CRL-7250. In words: Cytotoxic Profiling of Annotated Libraries Using Quantitative High-Throughput Screening (AID 1296008). The settings on record: Five cell lines viability, CellTiter-Glo ATP luminescence, 48-72 h; max response: active compounds read low. The method in brief: (§1)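 Compounds were pin-transferred onto cells and incubated 48 or 72 hr at 37 degree Celsius, 95% humidity. CellTiter-Glo was added, plates sat 10 min at room temperature, then ATP-coupled luminescence was imaged as the viability read-out.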
In general terms: In ATP-based viability assays light output follows the ATP content of the culture.

In assay [2] the test system is HEK293. The assay is described as above. The note with it: Five cell lines viability, CellTiter-Glo ATP luminescence, 48-72 h; max response: active compounds read low. Put shortly:
as §1

Assay [3] concerns MCC-13. In words: qHTS assay to identify novel small-molecules to repurpose for Merkel cell carcinoma treatment (AID 1296009). The note with it: MCC and control cell lines, CellTiter-Glo viability, 72 h; series mostly up to 46 µM. The method in brief: (§2)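 qHTS format: cells treated with library compounds in DMSO across 8 (NPC) or 11 (MIPE) concentrations. Readout after 72 hr at 37 degree celsius was CellTiter-Glo luminescence.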

In assay [4] the test system is MKL-2. The description is as above. The settings on record: MCC and control cell lines, CellTiter-Glo viability, 72 h; series mostly up to 46 µM. Put shortly: as §2
The subject of assay [5] is KB-3-1. The assay is described as follows: Cytotoxic Profiling of Annotated Libraries Using Quantitative High-Throughput Screening (AID 1296008). The settings on record: Five cell lines viability, CellTiter-Glo ATP luminescence, 48-72 h; max response: active compounds read low. Put shortly: as §1
In assay [6] the test system is NIH3T3. The description is as above. The note with it: Five cell lines viability, CellTiter-Glo ATP luminescence, 48-72 h; max response: active compounds read low. Put shortly: as §1
For assay [7], the system named is MCC-26. In words: qHTS assay to identify novel small-molecules to repurpose for Merkel cell carcinoma treatment (AID 1296009). The note with it: MCC and control cell lines, CellTiter-Glo viability, 72 h; series mostly up to 46 µM. Put shortly:
as §2

The test system of assay [8] is MKL-1. Described as above. The note with it: MCC and control cell lines, CellTiter-Glo viability, 72 h; series mostly up to 46 µM. The method in brief:
as §2

Assay [9] has as its system NIH3T3. The assay is described as above. The note with it: MCC and control cell lines, CellTiter-Glo viability, 72 h; at 44.8 µM (top of the series) unless noted. Put shortly:
as §2

The test system of assay [10] is UISO. The description is as above. The settings on record: MCC and control cell lines, CellTiter-Glo viability, 72 h; series mostly up to 46 µM. The method in brief:
as §2

In assay [11] the test system is HaCat. The assay is described as follows: Cytotoxic Profiling of Annotated Libraries Using Quantitative High-Throughput Screening (AID 1296008). The settings on record: Five cell lines viability, CellTiter-Glo ATP luminescence, 48-72 h; max response: active compounds read low. Put shortly: as §1
The subject of assay [12] is HACAT. In words: qHTS assay to identify novel small-molecules to repurpose for Merkel cell carcinoma treatment (AID 1296009). The note with it: MCC and control cell lines, CellTiter-Glo viability, 72 h; series mostly up to 44.8 µM. The method in brief:
as §2
Background: In qHTS, concentration-response curves come from the screen itself.

The subject of assay [13] is HEK293T. The assay is described as above. The settings on record: MCC and control cell lines, CellTiter-Glo viability, 72 h; at 44.8 µM (top of the series) unless noted. The method in brief: as §2

The source of these data is PubChem BioAssay (NCATS).

Structures are written as SMILES. Values joined by “and” are separate entries in the source; they are usually repeats but may differ in a detail not shown here. Equal entries are not always repeated. Records with an inconclusive call do not appear. Some structures have more than one record in an assay (separate samples or runs), and their calls can disagree. Unmarked numbers belong to inactive results. Active and inactive are the calls of the source. Calls come from the whole dose curve; as a rule, active = well fitted inhibition curve with a large enough effect; inconclusive = small, poorly fitted or top-dose-only effect; inactive = flat fitted curve, though single readings scatter.
% is set by controls: 0 for no effect and ±100 for the full control effect; potency is the fitted concentration of half-maximal effect.
Note: nearly all actives have a fitted effect of over 60% in size.

`COc1cc2c(NC3CCN(C(C)C)CC3)nc(C3CCCCC3)nc2cc1OCCCN1CCCC1`: the Potency was 8.33 µM (active) and 4.11 µM (active) in assay [1]; 7.43 µM (active) and 5.8 µM (active) in assay [2]; 6.62 µM (active) in [4]. Besides, the Potency result in [3] was “inactive”.
As to `O=C(O)c1ccc2c(c1)nc(Nc1cccc(Cl)c1)c1ccncc12`, the Potency in [1] is 14.6 µM (active); in [2], 10.3 µM (active); in [5], 20.6 µM (active); in [4], 5.26 µM (active); in [10], 4.18 µM (active). Also, the max response in assay [5] is 6.46%. Besides, the result in [6] and in assay [9] was inactive. The Potency entry in [7] and in [8] was “inactive” throughout.
For the compound `Nc1ccccc1NC(=O)c1ccc(CNC(=O)OCc2cccnc2)cc1`, the Potency was 9.2 µM (active) in assay [1]; 7.43 µM (active) and 6.51 µM (active) in [2]; 13.2 µM (active) and 5.17 µM (active) in assay [11]; 9.35 µM (active) and 7.31 µM (active) in [5]; 2.35 µM (active) in assay [8]; 0.296 µM (active) in [4]. Further, the Potency in [10] is 2.35 µM (active).
For the compound `CC(C)c1cc(-c2n[nH]c(=O)n2-c2ccc3c(ccn3C)c2)c(O)cc1O`, the Potency is 148 nM (active) and 103 nM (active) in assay [1]; 46.9 nM (active) and 41.1 nM (active) in assay [2]; 65.1 nM (active) in assay [11]; 105 nM (active) and 116 nM (active) in assay [6]; 0.132 µM (active) in assay [3]; 0.372 µM (active) in [10]. In addition, the Potency entry in assay [4] is “inactive”.
Turning to `C[C@@]12O[C@@H](C[C@]1(O)CO)n1c3ccccc3c3c4c(c5c6ccccc6n2c5c31)CNC4=O`, the Potency is 0.0833 µM (active) in assay [1]; 4.18 µM (active) in [2]; 0.372 µM (active) in [5]; 1.87 µM (active) in [6]; 18.7 µM (active) in assay [7]; 1.48 µM (active) in [8]. In addition, the Potency is 0.0526 µM (active) in assay [4] and 1.66 µM (active) in [10].
Turning to `CCC(=C(c1ccccc1)c1ccc(OCCN(C)C)cc1)c1ccccc1`, the max response in assay [1] is 3.45%; in assay [11], 2.08%; in assay [5], -16.9%; in assay [6] it was 1.38%. In addition, the Potency entry in assay [3] and in [7] was “inactive” in each case.
With `Cc1cnc(Nc2ccc(F)cc2Cl)nc1-c1c[nH]c(C(=O)N[C@H](CO)c2cccc(Cl)c2)c1`, the Potency in [1] is 18.7 µM (active) and 20.6 µM (active); in [6] it was 10.5 µM (active); in assay [4] it was 14.8 µM (active); in [10] it was 2.64 µM (active). The max response in assay [2] is -111%; in assay [11], -129%.
`O=C(O)[C@H](Cc1c[nH]c2ccccc12)N1C(=O)c2ccccc2C1=O`: the result in assay [1] and in [11] was inactive. The max response in assay [5] is 3.99%; in [6], 4.64%. The Potency entry in [12], in assay [3], in assay [7], in assay [8], in assay [4] and in assay [10] was “inactive” in each case. Moreover, the outcome in [13] is “inactive [at 92 µM]”.
On to `Cc1cn2c(-c3cn[nH]c3)cnc2c(Nc2ccc(C(=O)N3CCNCC3)cc2F)n1`, for which the results for the Potency in [1] and in assay [2] were 6.51 µM (active) and 16.4 µM (active), respectively. Moreover, the Potency entry in assay [3], in assay [7], in [8] and in assay [4] was “inactive” each time.
As for `Cc1cccc(C=NNc2cc(N3CCOCC3)nc(OCCc3ccccn3)n2)c1`, the max response is -4.72% in assay [1] and -6.14% in [11]. Besides, the Potency in [2] is 5.9 µM (active); in assay [8], 20.9 µM (active); in assay [4], 16.6 µM (active). For the same compound, the Potency entry in assay [3] and in assay [7] was “inactive” each time.
As for `CCN(CC)CCNC(=O)c1ccc2nc(-c3ccccc3)c(-c3ccc(CN4CCC(n5c(=O)[nH]c6ccccc65)CC4)cc3)nc2c1`, the Potency in [1] was 9.35 µM (active); in assay [2], 2.96 µM (active) and 8.2 µM (active); in assay [6] it was 10.5 µM (active); in [3] it was 8.33 µM (active); in [8], 1.32 µM (active); in assay [4], 1.18 µM (active). Besides, the Potency in assay [10] is 16.6 µM (active).
As to `COc1c(OCCCN2CCOCC2)ccc2c3n(c(=NC(=O)c4cnc(N)nc4)nc12)CCN3`, the Potency in assay [1] was 2.29 µM (active); in [2], 363 nM (active) and 42.2 nM (active); in assay [5] it was 0.0944 µM (active); in assay [6], 2.88 µM (active) and 59.6 nM (active). Besides, the Potency result in [8] is “inactive”.
For `CS(=O)(=O)N1CCN(Cc2cc3nc(-c4cccc5[nH]ncc45)nc(N4CCOCC4)c3s2)CC1`, the Potency was 1.05 µM (active) and 1.64 µM (active) in assay [1]; 372 nM (active) and 1.84 µM (active) in assay [2]; 29.6 nM (active) in assay [11]; 296 nM (active) and 1.3 µM (active) in [6]; 1.32 µM (active) in [10]. Further, the Potency result in [3] is “inactive”.
For `Cn1c2ccccc2c2c3c(c4c5ccccc5n(CCC#N)c4c21)CNC3=O`, the Potency is 14.6 µM (active) in assay [1]; 2.35 µM (active) and 7.31 µM (active) in [2]; 10.5 µM (active) in assay [6]; 2.09 µM (active) in assay [10]. Besides, the max response in assay [5] was 4.23% and -14.5%; in assay [6], -14.2%.
Regarding `COC(=O)[C@]12CCC(C)(C)C[C@@H]1[C@@H]1C(=O)C=C3[C@@]4(C)C=C(C#N)C(=O)C(C)(C)[C@@H]4CC[C@@]3(C)[C@]1(C)CC2`, the Potency in assay [1] was 4.69 µM (active); in assay [2], 2.96 µM (active); in [11], 4180 nM (active); in assay [5], 1.18 µM (active). For the same compound, the Potency entry in assay [7] and in assay [8] was “inactive” in each case.
Regarding `Cc1c(Cn2c(C)nc3c(C(=O)O)cc(N4CCOCC4)cc32)cccc1C(F)(F)F`, the max response in assay [1] was -5.25%; in assay [5], 6.95%; in [6] it was 3.21% and -3.58%. Also, the result in assay [11], in [5] and in assay [13] was inactive. Besides, the Potency entry in [12], in assay [3], in assay [7], in assay [8], in assay [4] and in [10] was “inactive” in each case.
